# Assay outcomes: PubChem, several laboratories
# The list is not random: actives were taken first. Their share in the collection is about 2.1%.
# PGE2 EP2 inh = human EP2 receptor antagonists, primary screen, TR-FRET cAMP, C6 glioma cells; hit rate 0.52% among 260,000; C6 glioma cells expressing human EP2; cells stimulated with saturating PGE2; inhibition, % at 25 µM; Prostaglandin E2 receptor EP2 subtype (Homo sapiens), P43116;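 active means percent inhibition above 40 after rounding to a whole number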;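 further: rat C6 glioma host cells with rolipram phosphodiesterase inhibitor present; the protocol text gives 20 µM as final concentration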
# Target sequence (P43116 whole entry, looked up): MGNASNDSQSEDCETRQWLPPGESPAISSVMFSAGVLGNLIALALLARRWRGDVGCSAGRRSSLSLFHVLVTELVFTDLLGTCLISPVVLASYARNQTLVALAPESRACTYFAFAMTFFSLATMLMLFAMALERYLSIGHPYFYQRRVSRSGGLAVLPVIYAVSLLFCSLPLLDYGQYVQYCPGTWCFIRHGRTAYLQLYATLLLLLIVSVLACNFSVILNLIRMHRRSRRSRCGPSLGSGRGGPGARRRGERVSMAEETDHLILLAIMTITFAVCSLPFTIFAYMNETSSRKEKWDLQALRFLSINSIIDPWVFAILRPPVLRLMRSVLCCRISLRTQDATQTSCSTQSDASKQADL
# EP2 mod = EP2 receptor modulators, cAMP readout, primary screen, cell-based, HTRF cAMP, PGE2 stimulation; Prostaglandin E2 receptor EP2 subtype (Homo sapiens), P43116; EP2-expressing cells, cAMP HTRF FRET, PGE2 co-stimulation; induction, % at 25 µM; hit rate 0.83% among 260,000;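 active means compounds whose cAMP rise, as percent of the full-agonist control response, exceeds 60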;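 further: rat C6 glioma line stably carrying human EP2 under a CMV promoter; the protocol text gives 20 µM as final concentration; 100% = response of wells given 1 µM PGE2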
# CHT block = inhibitors of human choline transporter CHT; CHT-expressing cells, membrane potential dye, choline response; hits give low values; B-score at 10 µM; hit rate 0.86% among 310,000; AID 488975, 2010;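 active means B-score over 3 SD under the library average, and starting fluorescence ratio not unusually high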;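 further: choline stimulus applied at its EC90 after an EC20 pre-addition; B-score computed on integrated fluorescence ratio after choline addition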
# CHT allo act = CHT positive allosteric modulators, primary screen, cell-based, membrane potential dye, choline EC20; High affinity choline transporter 1 (Homo sapiens), Q9GZV3; CHT-expressing cells; hits give high values; LV-AA mutant CHT in HEK293 cells; B-score at 10 µM; hit rate 0.49% among 310,000; AID 488977, 2010;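 active means initial fluorescence not abnormally high and integrated response B-score, plate-corrected, over 3 SD above library mean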
# CHT block conf = CHT inhibitors, confirmation, cell-based, membrane potential dye, duplicate; shares compounds with CHT block; CHT-expressing cells, choline membrane potential dye; LV-to-AA substituted CHT, HEK293 cells; CHT activity remaining % of control (hits give low values), % at 10 µM; hit rate 70% among 2,400; AID 493221, 2011;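 active means choline transporter activity left, mean of duplicates at 10 µM, below buffer-only control mean minus 3 SD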;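 further: depolarization triggered by choline at its EC90 following an EC20 pre-addition; 0% = hemicholinium-3 full block and 100% = buffer-only control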
# HEK293 CHT ctr = membrane potential effects in parental HEK293, counter-screen for CHT inhibitor project, cell-based, membrane potential dye | shares compounds with CHT block | choline response; active = decrease or increase beyond buffer ±3SD | membrane potential ratio readout (active if shifted either direction beyond buffer ±3SD; no single direction) at 10 µM | hit rate 4% among 2,400 | AID 493222, 2011;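 further: parental cells lack the transporter so any hit is non-specific; ratio is peak minus trough fluorescence over baseline after EC90 choline challenge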
# CHT act confirm = CHT activators, confirmation, cell-based, membrane potential dye, duplicate; shares compounds with CHT allo act; CHT-expressing cells, membrane potential dye fluorescence (FDSS); % of choline EC20–EC90 response window; HEK293 expressing CHT LV-AA mutant; choline added at its EC20; activation, % at 10 µM; hit rate 91% among 2,500; AID 504833, 2011;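 active means primary screen active, with duplicate mean activation above negative control mean plus 3 SD, cut at about 11% in these data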
# HEK293 MP dye = membrane potential response in parental HEK293 cells, counter-screen for CHT activator project, cell-based, membrane potential dye; membrane potential dye fluorescence (FDSS); measured after EC20 choline addition; shares compounds with CHT allo act; AID 623908, 2012; ratio readout change at 10 µM, hits read low; hit rate 62% among 2,500;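 active means duplicate-averaged ratio beyond 3 SD from buffer wells, up or down, though filed actives are nearly all decreases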
# The depositor's hits bear a star; i = inactive; / = no result shown; ! = a repeat was not active.
SMILES,PGE2 EP2 inh,EP2 mod,CHT block,CHT allo act,CHT block conf,HEK293 CHT ctr,others
CC(=O)O[C@@]12CO[C@@H]1C[C@@H](O)[C@@]1(C)C(=O)[C@H](O)C3=C(C)[C@@H](OC(=O)[C@H](O)[C@@H](NC(=O)c4ccccc4)c4ccccc4)C[C@@](O)([C@@H](OC(=O)c4ccccc4)C12)C3(C)C (stereo partly specified),/,/,-5.3*,i,63%*,i,
CC(C)(C)c1cc(CCC(=O)O)cc(C(C)(C)C)c1O (tested in a mixture with another compound),6,12,/,/,/,/,
C=CCN1CCC2(C)c3cc(O)ccc3CC1C2C (stereo unspecified),14,11,i,i,/,/,
CC[N+](CC)(CC#CCO)CC#Cc1ccccc1,7,26,-8.6*,i,35%*,i,
CCOc1ccc(-n2c(O)c(C=NCCN(CC)CC)c(=O)[nH]c2=O)cc1,6,27,-6.3*,i,i,i,
Cc1cc(C)c2[nH]c(=O)c(CN(CCCO)C3(c4nnnn4C4CCCCC4)CCCCC3)cc2c1,12,20,/,/,/,/,
CCCCn1c(N)c(C(=O)NCCN2CCOCC2)c2nc3ccccc3nc21,17,5,i,i,/,/,
CCC(=NCCc1ccccc1)c1c(O)n(C)c(=O)n(C)c1=O,9,-12,-5.6*,i,53%*,i,
O=[N+]([O-])c1ccc(N2CCNCC2)cc1N1CCCCC1,3,-18,i,i,/,/,
CCOCc1cc(CN2C3CCC2CC(O)(c2ccccc2F)C3)ccc1OC (stereo unspecified),10,-34,/,/,/,/,
C#CCOc1cccc(CN2C3CCC2CC(O)(c2nccn2C)C3)c1 (stereo unspecified),2,7,/,/,/,/,
CCc1nc2ccc(N3CCN(C)CC3)cc2nc1CC,5,4,i,i,/,/,
C#CCOc1ccc(CN2C3CCC2CC(O)(c2ccc(OC)cc2)C3)cc1 (stereo unspecified),6,-44,/,/,/,/,
COC[C@]12CN(C=O)C3[C@@H]4[C@H](OC)C1[C@]3(C1CC3(O)C(OC)C(O)C4(OC(C)=O)C1C3OC(=O)c1ccccc1)[C@@H](OC)C[C@H]2O (stereo partly specified),10,-12,/,/,/,/,
c1ccc2c(CN3CCCCCC3)c[nH]c2c1,10,-26,-6*,i,37%*,i,
Cc1c(C(=O)O)cc(-c2ccccc2)n1Cc1ccccc1,/,/,-6.3*,i,7.3%*,-35*,
CC(C)(C)NCC(O)c1cc(Cl)c(N)c(Cl)c1 (stereo unspecified),15,41,-5.1*,i,37%*,i,
Cc1cccc(N2CCc3c2nc2ccccc2c3N)c1,20,-49,-9.3*!,i,56%*,i,CHT act confirm=33*;HEK293 MP dye=-56*
N=C1c2ccccc2CN1c1ccc(F)c([N+](=O)[O-])c1,1,-33,i,i,/,/,CHT act confirm=46*;HEK293 MP dye=-26*
O=C(CN1C2CCC1CC(O)(c1ccco1)C2)Nc1ccccc1C(F)(F)F (stereo unspecified),/,-13,/,/,/,/,
NCCNc1ccc([N+](=O)[O-])c2cccnc12,8,-47,i,6.6*,/,/,CHT act confirm=32*;HEK293 MP dye=-72*
CN(C)c1ccc(-[n+]2c(-c3ccccc3)cc(-c3ccccc3)cc2-c2ccccc2)cc1,7,-45,/,/,/,/,
CCc1c(C)nc(N)nc1N1N=C1SCCOc1ccccc1,9,-3,-7.7*,i,12%*,i,
OC[C@@H]1CCCN2CCCC[C@H]12,8,-18,/,/,/,/,
CCOc1cc(-c2nc3c(C)cccn3c2NCC2CCCO2)ccc1O (stereo unspecified),6,-63,i,6.4*,/,/,CHT act confirm=56*;HEK293 MP dye=-34*
SMILES,PGE2 EP2 inh,EP2 mod,CHT block,CHT allo act,CHT block conf,HEK293 CHT ctr,others
Clc1ccc(C(Cn2ccnc2)OCc2csc3c(Cl)cccc23)c(Cl)c1 (stereo unspecified),/,/,i,i,/,/,
O=C1NC(=O)C(=Cc2coc3ccccc3c2=O)C(=O)N1,8,37,-9.5*,i,46%*,i,
Cc1ccc(-c2cc(-c3ccc(C)cc3)[n+](-c3ccccc3)c(-c3ccc(C)cc3)c2)cc1,/,/,-5.5*,i,66%*,3.5*,
Cc1ccc(CN2CCNCC2)cc1,16,-25,/,/,/,/,
O=C(c1ccco1)c1cn(Cc2ccccc2)c2ccccc12,2,28,i,7.4*,/,/,CHT act confirm=23*;HEK293 MP dye=i
CCNC(=O)C1OC(n2cnc3c(N)ncnc32)C(O)C1O (stereo unspecified),2,/,-6.7*,i,33%*,i,
Cc1[nH]n(-c2ccccc2)c(=O)c1C(c1ccc([N+](=O)[O-])cc1)c1c(C)[nH]n(-c2ccccc2)c1=O,10,1,-6.2*,i,36%*,i,
CC(=O)O[C@@H]1/C=C/[C@](C)(O)C[C@@H](C)C/C=C/[C@H]2[C@@H]3O[C@]3(C)[C@@H](C)[C@H]3[C@H](Cc4ccccc4)NC(=O)[C@@]312,19,/,-5.1*,i,71%*,i,
CCCCn1c(NS(=O)(=O)c2ccccc2)c(C(=O)OCC)c2nc3ccccc3nc21,15,0,i,i,/,/,
c1ccc(CCNCc2c[nH]c3ccccc23)cc1,7,-89,/,/,/,/,
Cc1nc(-c2ccccc2)c(CC(=O)N2CCCCC2CN2CCCCC2)s1 (stereo unspecified),4,-19,/,/,/,/,
Cc1ccccc1-n1c(O)c(/C=C2/C(c3ccccc3)=Nc3ccccc32)c(=O)[nH]c1=O,23,-83,-5.2*,i,53%*,i,
CC(=O)O[C@@H]1/C=C/[C@](C)(O)C[C@@H](C)C/C=C/[C@H]2[C@H](O)[C@@](C)(O)[C@@H](C)[C@H]3[C@H](Cc4ccccc4)NC(=O)[C@@]312,18,/,i,i,/,/,
CC(=O)Nc1ccc(NC(=O)CN2C3CCC2CC(O)(c2ccco2)C3)cc1 (stereo unspecified),/,-43,/,/,/,/,
CC1=NCCc2c1[nH]c1ccccc21,16,-20,-7.8*,i,34%*,i,
